Several values for one entry are separate records, joined by “and”; a condition that tells them apart may be missing. Equal values may be shown once. Records with an inconclusive call do not appear. A call without a number means that no potency is given here. More than one record can exist for a structure, and the calls need not agree. Activity calls are given as the source filed them. The call rests on the fitted dose curve; in most records, active means well fitted cell-killing curve with a large enough effect in the repeat runs; inconclusive means weak or mixed curves, or effect the other way; inactive means flat fitted curve, though single readings scatter.
Assay: qHTS RealTime-Glo MT Cell Viability Assay in HEK293 cells - 16 hour (AID 1224872); further: nearly all actives have a fitted effect of over 50% in size; on activity change, negative = cytotoxicity: top concentration of the series differs between compounds
Details: RealTime-Glo luminescence; series mostly up to 76.8 µM; activity change, negative = cytotoxicity: at the top concentration
Description: National Center for Advancing Translational Sciences [NCATS]
NIH Chemical Genomics Center [NCGC]
U.S. Environmental Protection Agency [EPA]
National Institutes of Environmental Health Sciences [NIEHS]
National Toxicology Program [NTP]
U.S. Food and Drug Administration [FDA]
Measure of cell viability is critical in the cell-base assay. Analysis of cell viability is necessary for the characterization of cell responses to cytotoxic drugs and environmental stress. A RealTime-Glo MT Cell Viability Assay to monitor cell viability in real time of continues cell culture during 40 hours of compound treatment was used to screen Tox21 10K library compounds in Hek293 cells. The RealTime-Glo MT Cell Viability Assay is a nonlytic, homogeneous, bioluminescent method to measure cell viability in real time using a simple, plate-based method. The assay involves adding NanoLuc luciferase and a cell-permeant prosubstrate to cells in culture. Viable cells reduce the proprietary prosubstrate to generate a substrate for NanoLuc luciferase. This substrate diffuses from cells into the surrounding culture medium, where it is rapidly used by the NanoLuc Enzyme to produce a luminescent signal. The signal correlates with the number of viable cells, making the assay well suited for cytotoxicity studies.
Tox21 Assay Protocol Summary:
The mixture of Hek293 cell suspension and reagents were dispensed at 600cells/6 ul/well in 1536-well tissue culture treated black solid bottom plates using a Multidrop dispenser. After the assay plates were incubated at a 37 C/5% CO2 incubator for 5 hours, 23 nL of compounds dissolved in DMSO, positive and negative controls was transferred to the assay plate by a pintool work station. The plates were incubated at 37 C for 40 hours. The luminescence intensity were measured at 0h, 8h, 16h, 24h, 32h and 40h time points using ViewLux plate reader during compound treatment.
Potency means the concentration at half of the fitted maximal effect.

Row | SMILES | Potency | activity change, negative = cytotoxicity
1 | CN(C)C=O | inactive | 
2 | N[C@@H](Cc1c[nH]c2ccc(O)cc12)C(=O)O | inactive | 
3 | CCn1cc(C(=O)O)c(=O)c2ccc(C)nc21 | inactive | 
4 | O=c1c(-c2ccc(O)cc2)coc2cc(O)cc(O)c12 | 21.9 µM (active) | 
5 | COc1cc(C=O)ccc1O | inactive | 
6 | CCN(CC)CCOC(=O)c1ccc(N)cc1 | inactive | 
7 | CC(=O)Oc1ccccc1C(=O)O | inactive | 
8 | CO[C@H]1C=CO[C@@]2(C)Oc3c(C)c(O)c4c(O)c(c(/C=N/N5CCN(C)CC5)c(O)c4c3C2=O)NC(=O)/C(C)=C\C=C[C@H](C)[C@H](O)[C@@H](C)[C@@H](O)[C@@H](C)[C@H](OC(C)=O)[C@@H]1C | 6.96 µM (active) and 2.21 µM (active) and 21.3 µM (active) | 
9 | O=C(O)CN(CC(=O)O)CC(=O)O | inactive | 
10 | C=CC(=O)NC(C)(C)CS(=O)(=O)O | inactive | 
11 | O=[N+]([O-])c1ccc(O)cc1 | inactive | 
12 | Nc1cccc(N)c1 | inactive | 
13 | CC(=O)c1ccc(S(=O)(=O)NC(=O)NC2CCCCC2)cc1 | inactive | 
14 | C#C[C@]1(O)CC[C@H]2[C@@H]3CCC4=CC(=O)CC[C@@H]4[C@H]3CC[C@@]21CC | 43.6 µM (active) and inactive | 
15 | C1CNCCN1 | inactive | 
16 | O=C(O)Cc1cccc2ccccc12 | inactive | 
17 | CCCCC/C(C=O)=C\c1ccccc1 | inactive | 
18 | CC(O)COc1ccccc1 (stereo not given) | inactive | 
19 | OC[C@@H](O)[C@@H](O)[C@H](O)[C@H](O)CO | inactive | 
20 | COc1cc(O)c(C(=O)c2ccccc2)cc1S(=O)(=O)O | inactive | 

Row | SMILES | Potency | activity change, negative = cytotoxicity
21 | CCCCCCCC(=O)OCC(O)CO (stereo not given) | inactive | 
22 | NC(N)=NC(N)=NCCc1ccccc1 |  | -25.1% [at 35.3 µM] (inactive)
23 | CC(=O)/C=C/C1=C(C)CCCC1(C)C | inactive | 
24 | COC(=O)C1CCC(C(=O)OC)CC1 (stereo not given) | inactive | 
25 | COc1ccccc1NC(=O)CC(C)=O | inactive | 
26 | CC1=C(/C=C/C(C)=C/C=C/C(C)=C/C(=O)O)C(C)(C)CCC1 | inactive | 
27 | COC1=CC(=O)C[C@@H](C)[C@]12Oc1c(Cl)c(OC)cc(OC)c1C2=O | inactive | 
28 | Cc1cccc(Nc2cc(Cl)nc(SCC(=O)O)n2)c1C | inactive | 
29 | CC(=O)OC/C=C(C)/C=C/C=C(C)/C=C/C1=C(C)CCCC1(C)C | inactive | 
30 | CCCCOCCOCCSC#N | inactive | 
31 | COCCOCCOC | inactive | 
32 | O=C1CCCCCN1 | inactive | 
33 | NC(=O)OCC(COC(N)=O)c1ccccc1 | inactive | 
34 | C[C@]12CC[C@@H]3c4ccc(O)cc4C[C@@H](CCCCCCCCCS(=O)CCCC(F)(F)C(F)(F)F)[C@H]3[C@@H]1CC[C@@H]2O (stereo not given in full) | 43.6 µM (active) | 
35 | CC(C)Cc1ccc(C(C)C(=O)O)cc1 (stereo not given) | inactive | 
36 | CCCCNC(=O)NS(=O)(=O)c1ccc(N)cc1 | inactive | 
37 | CCCCOCCOCCOC(C)=O | inactive | 
38 | C=CCOC(=O)CC(C)C | inactive | 
39 | Cc1c(N(C)C)c(=O)n(-c2ccccc2)n1C | inactive | 
40 | COc1cc2c(c(OC)c1OC)-c1ccc(OC)c(=O)cc1[C@@H](NC(C)=O)CC2 | inactive | 

— PubChem BioAssay (Tox21)
